# About 79,000 compounds went through this panel and 15% of them were active in at least one assay; those are over-represented in the sample as a whole. Unmarked numbers belong to inactive results. Active and inactive are the calls of the source. No stated cut-off is given here; in the data, active means growth inhibition above about 70%; inactive means the rest.
# Key:
# [1] = NCI Yeast Anticancer Drug Screen. Data for the rad50 strain (AID 155);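 further: 0% = growth of vehicle-only cultures of the same strain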; conditions: S. cerevisiae rad50 strain growth inhibition; at 50.0 µM; stronger effect = higher value
# Outline: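 Vehicle-treated cultures provide the reference for the growth inhibition reported for compound-exposed, repair-deficient yeast.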
# [2] = NCI Yeast Anticancer Drug Screen. Data for the mec2-1 strain (AID 157); conditions: S. cerevisiae mec2-1 strain, at 50.0 µM, stronger effect = higher value
# Outline: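 Cells of the genetically defined mec2-1 yeast strain are incubated with test compound. Inhibition of growth is calculated against vehicle-treated controls.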
# [3] = NCI Yeast Anticancer Drug Screen. Data for the sgs1 mgt1 strain (AID 161);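 further: 0% = growth of cultures given vehicle only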; conditions: S. cerevisiae sgs1 mgt1 strain, at 50.0 µM, stronger effect = higher value
# Outline: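 Genetically altered yeast, compound exposure, growth inhibition relative to vehicle.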
# [4] = NCI Yeast Anticancer Drug Screen. Data for the cln2 rad14 strain (AID 165);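 further: 0% = growth equal to vehicle treated cultures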; conditions: S. cerevisiae cln2 rad14 strain, at 50.0 µM, stronger effect = higher value
# Outline: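 The screen exposed genetically defined yeast (cln2 rad14) to test compounds and scored growth inhibition relative to vehicle-treated controls.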
# [5] = NCI Yeast Anticancer Drug Screen. Data for the bub3 strain (AID 167); conditions: S. cerevisiae bub3 mutant strain, at 50.0 µM, stronger effect = higher value
# Outline: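 Mutant yeast screening strain plus compound; vehicle-treated cultures serve as the 0% inhibition reference.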
# [6] = NCI Yeast Anticancer Drug Screen. Data for the mlh1 rad18 strain (AID 175); conditions: S. cerevisiae mlh1 rad18 strain growth inhibition; at 50.0 µM; stronger effect = higher value
# Outline: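 Compound-treated yeast growth, normalised to vehicle controls. Strain bears defined DNA repair mutations.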
Structure (SMILES),growth inhibition [1],growth inhibition [2],growth inhibition [3],growth inhibition [4],growth inhibition [5],growth inhibition [6]
O=C(O)CCc1ccc(NP(=O)(Oc2ccccc2)N(CCCl)CCCl)cc1 (centres undefined),8.05%,6.65%,15.1%,14.7%,2.3%,-20.2%
NC(=O)Nc1cc(NC(N)=O)cc(N(CCCl)CCCl)c1,-7%,-19.7%,-20.1%,-7.15%,-15.7%,-24.1%
C/C=C1/CN2CCC1CC2C(O)c1ccnc2ccc(OCCO)cc12 (centres undefined),-8.4%,-13.2%,-2.35%,-9.35%,-24.6%,24.9%
CCCCCCCCCSCP(=O)(OCC)OCC,99.5% (active),99.8% (active),99.7% (active),98.9% (active),99.5% (active),99.7% (active)
CCOP(=O)(OCC)/C(C#N)=C/c1cnc(C)[nH]1,-52.4%,24%,-36%,26.4%,16.1%,-5.55%
O=C(NC(c1ccccc1)(c1ccccc1)c1ccccc1)N(CCCl)CCCl,5.95%,20.7%,12.9%,5.3%,39.5%,-7.5%
CN1CCCC(C(=O)c2ccccc2)C1 (centres undefined),0.45%,-5.1%,-0.3%,-18.9%,-4.95%,3.75%
CC(CCC#N)([N+](=O)[O-])[N+](=O)[O-],17.1%,12.8%,4.35%,0.5%,10.3%,12.9%
CCCCCCCCCCC[CH2][Hg][Cl],8.6%,3.15%,12.4%,-18.6%,-3.45%,-3.1%
OCC(Br)CBr (centres undefined),40.9%,0.35%,-3.6%,-62.6%,-11.7%,-4.5%
C/C=C/C(=O)[O-].C/C=C/C(=O)[O-].N.N.N.N.[Co+3].[O-][Cl+3]([O-])([O-])[O-],0.2%,-2.7%,-7.2%,25.1%,7.3%,-3.5%
N#CNC(N)=S,-13.8%,-10.3%,-10.3%,-8.7%,-14.3%,-8.35%
OC(Cc1ccccn1)C(Cl)(Cl)Cl (centres undefined),-10.2%,-13.5%,-1.7%,-15.6%,4.35%,3.9%
NC1CN2CCC1CC2 (centres undefined),9.35%,-7.65%,-14.6%,11.8%,-8.55%,1.15%
ClCCN(CCCl)c1ccc(/C=N\N=C\c2ccncc2)cc1,4.35%,-3.95%,6.15%,-8.5%,0.95%,-1.8%
CCNP(=O)(OCC)OCC,9.9%,-15.6%,12.2%,24.4%,7.6%,17.9%
C[C@]12CC[C@H]3[C@@H](CCC4=C(Br)C(=O)CC[C@@H]43)[C@@H]1CC[C@@H]2O,9.5%,2.3%,10.6%,-19.6%,2.5%,19.1%
CC(=O)Nc1cccc([As]=O)c1 (centres undefined),11.5%,2.75%,9.95%,7.6%,-10.8%,19.1%
Nc1ccc([N+](=O)[O-])cc1N,9.15%,-14.7%,-12.8%,-36.9%,-17.4%,10.2%
S=C(Nc1ccccc1)N1CC1,-7.85%,-22.3%,-19.9%,-11.9%,-6.15%,-17.4%

Structure (SMILES),growth inhibition [1],growth inhibition [2],growth inhibition [3],growth inhibition [4],growth inhibition [5],growth inhibition [6]
CC(=O)Cc1ccc2c(c1)OCO2,13.2%,-11.4%,-0.35%,1.1%,-16.9%,22.9%
O=S(=O)(O)c1ccc([Se][Se]c2ccc(S(=O)(=O)O)cc2)cc1,5.8%,-12.9%,-18.1%,-33.5%,-19.2%,-17.4%
[Cl][Pt]([Cl])[Cl].[NH-]C1CN2CCC1CC2 (centres undefined),19.9%,19.4%,-13.8%,22.4%,2.2%,-7.55%
O=[N+]([O-])c1ccc2nc(-c3ccc(S(=O)(=O)F)cc3)cc(Cl)c2c1,-19.1%,16.9%,4.45%,-12.4%,13.3%,-9.9%
CC(C)(C)OO,5.35%,7.05%,0.95%,-0.6%,22.4%,-17%
ClCCCCBr,17.6%,-14.2%,20.4%,13.5%,2.4%,18.8%
N#CCCSCCC#N,25.4%,6.55%,14.1%,3.7%,6.8%,4.6%
O=C1C=CC(=Nc2ccc(N(CCCl)CCCl)cc2)C=C1,39.5%,18.8%,13.3%,3.5%,7.1%,3.5%
Cn1c(O)c(N=NC(N)=S)c(=O)n(C)c1=O,30.6%,20.4%,8.95%,-20.4%,-20.3%,14.6%
CC(=O)Nc1ccc([As](=O)(O)O)cc1[N+](=O)[O-],0.85%,-12.3%,0.1%,-3.35%,23.2%,15.5%
C=C(C)[C@H]1Cc2c(ccc3c2O[C@@H]2COc4cc(OC)c(OC)cc4[C@@H]2C3=O)O1,43.5%,19.2%,43.4%,27.8%,49.1%,52.8%
COc1ccc(C(CC(=O)O)CC(=O)c2ccc(N(CCCl)CCCl)cc2)cc1 (centres undefined),54%,22.7%,24.8%,74.7% (active),87.3% (active),68.5%
Cc1cccc(CCF)c1,-8.4%,8.5%,1.25%,-3.8%,-0.15%,-4.75%
O=S(=O)(O)C1CCC(O)C2[N-]CCCC21.O=S(=O)(O)C1CCC(O)C2[N-]CCCC21.[Ni+2] (centres undefined),50.8%,-4.3%,27.9%,-13.4%,8.4%,23.9%
CCCCOP(=O)(O)SP(=O)(O)OCCCC,-13.8%,17.1%,10.6%,20.9%,2.3%,-3%
O=S1(=O)OCCO1,-3.5%,-9%,-3.8%,-27.4%,-5.55%,7.9%
N#Cc1cccnc1,4.75%,-4.15%,4.1%,5.6%,9.05%,2.75%
CC(C)N(C(C)C)[PH+]1O[PH+](N(C(C)C)C(C)C)O[PH+](N(C(C)C)C(C)C)O[PH+](N(C(C)C)C(C)C)O[PH+](N(C(C)C)C(C)C)O1.[C-]#[O+].[C-]#[O+].[C-]#[O+].[C-]#[O+].[C-]#[O+].[C-]#[O+].[C-]#[O+].[Cr].[Cr] (centres undefined),17.7%,-5.45%,-14.5%,-0.75%,2.8%,-3.8%
NC1=NC(N)=N1,1.95%,16.6%,-6.2%,-1.25%,14.2%,-13.2%

# From PubChem BioAssay (NCI)
